An excerpt weighted towards active compounds, which were near 2.1% of everything screened.
Casp6 inh = inhibitors of human caspase-6. P55212. purified caspase-6, Z-VEID-R110 cleavage fluorescence. inhibition, % at 12.5 µM. 0.53% of 350,000 active. AID 686996;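 active = mean inhibition across replicates at least about 35%, with every replicate also reaching that limit, limit read from the data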
Target sequence (P55212 24-179 limits assumed): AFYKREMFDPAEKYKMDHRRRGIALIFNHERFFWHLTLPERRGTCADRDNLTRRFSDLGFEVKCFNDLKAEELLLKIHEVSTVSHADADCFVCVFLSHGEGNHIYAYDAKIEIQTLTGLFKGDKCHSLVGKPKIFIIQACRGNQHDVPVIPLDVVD
Target sequence (P55212 194-293 limits assumed): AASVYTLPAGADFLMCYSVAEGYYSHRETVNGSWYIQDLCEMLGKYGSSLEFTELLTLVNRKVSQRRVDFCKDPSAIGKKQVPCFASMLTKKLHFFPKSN
SIRT5 block = inhibitors of human sirtuin-5 desuccinylase; Q9NXA8; Purified SirT5, succinyl-peptide AMC, trypsin-coupled fluorescence; inhibition, % at 15 µM; 1.1% of 330,000 active; AID 652115; in the data active = inhibition above about 15%
Target sequence (Q9NXA8 whole entry, looked up): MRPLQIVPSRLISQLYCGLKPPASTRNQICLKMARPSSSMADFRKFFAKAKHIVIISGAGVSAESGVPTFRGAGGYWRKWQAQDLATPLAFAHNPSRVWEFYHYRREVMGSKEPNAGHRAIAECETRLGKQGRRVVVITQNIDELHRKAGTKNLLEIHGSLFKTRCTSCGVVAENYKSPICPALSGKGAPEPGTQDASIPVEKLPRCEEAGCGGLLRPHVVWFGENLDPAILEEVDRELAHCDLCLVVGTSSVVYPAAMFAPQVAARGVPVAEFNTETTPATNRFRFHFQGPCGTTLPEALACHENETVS
ARNT-TACC3 inh = ARNT/TACC3 interaction disruption; 0.66% of 390,000 active; inhibition, % at 9.99 µM; AID 623870; AlphaScreen His-ARNT PAS-B/GST-TACC3 binding, luminescence; TACC3 fragment carries E629A point mutation;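 active = mean inhibition of replicates at least 50% and at least half of replicates each reaching 50%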
NSD2 inh = blocks human histone methyltransferase NSD2; AID 743445; NSD2 peptide methylation, AlphaScreen, 120 min; inhibition, % at 12.5 µM; 0.54% of 310,000 active; in the data active = inhibition above about 50%
PfHsp90 yeast 2 = inhibits growth of yeast expressing Plasmodium falciparum Hsp90. S. cerevisiae expressing PfHsp90, BacTiter-Glo ATP, 48 h; yeast lacking PDR1 and PDR3 efflux regulators. inhibition, % at 9.4 µM. 0.32% of 310,000 active. AID 504621;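 active = every replicate shows inhibition above about 80%, whatever the replicate mean, limit read from the data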
AlphaScreen art = counter-screen for NSD2 inhibitors: AlphaScreen artifacts; 9.4% of 1,500 active; shares compounds with NSD2 inh; AlphaScreen artifact counterscreen, preloaded methylated H4 peptide; AC35, µM (top dose mostly 10 µM); call rule not given here
Large screens that a line does not name were inactive (follow-up assays come after a bar, where shown).

CN1CCN(c2ccc(NC(=O)COc3ccc4ccccc4c3)cc2)CC1	NSD2 inh 124.5 | AlphaScreen art inactive
CCOC(=O)C1=C(O)/C(=C/c2ccc(OCC(=O)O)c(OCC)c2)SC1=Nc1ccc(C)cc1	none
Cc1ccc2cccc(OCc3ccc(Br)cc3)c2n1	NSD2 inh 50.8 | AlphaScreen art inactive
COc1cccc(CNC(=S)Nc2ccc(Cl)cc2C)c1	NSD2 inh 75.1 | AlphaScreen art inactive
O=C(C[C@H]1CC[C@@H](NC(=O)Nc2ccc(F)cc2)[C@@H](CO)O1)NCc1cccc(F)c1	none (no result: NSD2 inh, PfHsp90 yeast 2)
COc1ccc(S(=O)(=O)Nc2ccc3c(c2)C(=O)N([C@H](C)CO)C[C@@H](C)[C@@H](CN(C)S(=O)(=O)c2ccc(Cl)cc2)OCCCC[C@H](C)O3)cc1	none (no result: NSD2 inh, PfHsp90 yeast 2)
CN1C(=O)c2cc(NC(=O)c3ccc(F)c(F)c3)ccc2OC[C@H]2O[C@H](CC(=O)N[C@H]3CCN(Cc4ccccc4)C3)CC[C@@H]21	none (no result: NSD2 inh, PfHsp90 yeast 2)
COc1ccc(CC(=O)NC2CCCCCC2)c(OC)c1	NSD2 inh 77.0 | AlphaScreen art inactive
Cc1ccc(N=Nc2c(O)[nH]c3ccc(F)cc23)cc1	none
Cc1cccc(OCC(=O)Nc2ncn[nH]2)c1C	NSD2 inh 98.1 | AlphaScreen art inactive
CC1=CCC2C(=O)N(c3cccc(C(=O)N(C)C4CCCCC4)c3)C(=O)C2C1 (stereo unspecified)	NSD2 inh 88.6 (no result: Casp6 inh, SIRT5 block) | AlphaScreen art inactive
O=C(NCc1ccncc1)c1ccc(Oc2ccccc2)cc1	none
NS(=O)(=O)c1ccc(N=Nc2ccc(=O)[nH]c2O)cc1	Casp6 inh 70.5, NSD2 inh 109.6 | AlphaScreen art inactive
C[C@@H]1CN([C@H](C)CO)C(=O)c2cc(C#CC3(O)CCCC3)cnc2O[C@@H]1CN(C)C	none (no result: NSD2 inh, PfHsp90 yeast 2)
Cc1ccc(S(=O)(=O)N(C)C[C@H]2Oc3c(NC(=O)Nc4ccc(F)cc4)cccc3C(=O)N([C@H](C)CO)C[C@@H]2C)cc1	none (no result: NSD2 inh, PfHsp90 yeast 2)
CNC(=O)C[C@H]1CC[C@H]2[C@@H](COc3ccc(NC(=O)c4ccc(C#N)cc4)cc3C(=O)N2C)O1	none (no result: NSD2 inh, PfHsp90 yeast 2)
CCCNC(=O)C[C@H]1CC[C@H]2[C@H](COc3ccc(NC(=O)NCC)cc3C(=O)N2C)O1	none (no result: NSD2 inh, PfHsp90 yeast 2)
CCOC(=O)C1CCCN(C(=O)c2ccc(S(=O)(=O)Nc3ccccc3OC)cc2)C1 (stereo unspecified)	NSD2 inh 53.7 | AlphaScreen art inactive
O=[N+]([O-])c1ccc(N(CC(O)CN2CCCCC2)S(=O)(=O)c2ccccc2)cc1 (stereo unspecified)	NSD2 inh 67.7 | AlphaScreen art inactive
CCOC(=O)C1CCCN(C(=O)c2ccc(OC(C)=O)cc2)C1 (stereo unspecified)	NSD2 inh 93.4 (no result: Casp6 inh, SIRT5 block) | AlphaScreen art inactive
CN1C(=O)C(CCC(=O)O)NC1=S (stereo unspecified)	NSD2 inh 76.7 | AlphaScreen art inactive
CC(C)NC(=O)N(C)C[C@@H]1OCc2ccccc2-c2c(n(C)c3ccccc23)C(=O)N([C@H](C)CO)C[C@@H]1C	none (no result: NSD2 inh, PfHsp90 yeast 2)
CCN(CC)CCCNc1cc(C(F)(F)F)c(C#N)c2nc3ccccc3n12	NSD2 inh 55.6 | AlphaScreen art inactive
CCOc1ccc(S(=O)(=O)NC2CCCCCC2)cc1	none
COc1ccc(C(=O)OCC(=O)Nc2c(C)n(C)n(-c3ccccc3)c2=O)cc1	NSD2 inh 51.3 | AlphaScreen art inactive
CC(C)(C)C(=O)NC1CC2CCCC(C1)N2C(=O)Nc1ccc(Cl)cc1 (stereo unspecified)	NSD2 inh 56.0 | AlphaScreen art inactive
CCN(CC)CCCNc1cc(C)c(C#N)c2nc3ccccc3n12	NSD2 inh 121.8 (no result: SIRT5 block, ARNT-TACC3 inh, PfHsp90 yeast 2) | AlphaScreen art inactive
C[C@@H]1CN([C@H](C)CO)C(=O)Cc2cc(NC(=O)Cc3ccccc3)ccc2O[C@H]1CN(C)C(=O)Nc1cccc2ccccc12	none (no result: SIRT5 block, NSD2 inh, PfHsp90 yeast 2)
O=C(O)COc1ccc(/C=C/C(=O)c2ccc3ccccc3c2)cc1	NSD2 inh 87.6 (no result: Casp6 inh, SIRT5 block) | AlphaScreen art inactive
NC(=O)NCC#Cc1ccc2c(c1)[C@]1(C(=O)N2)[C@H](c2ccccc2OCCO)N2[C@H](c3ccccc3)[C@H](c3ccccc3)OC(=O)[C@H]2[C@@H]1C(=O)N1CCCCCCC1	none (no result: ARNT-TACC3 inh, NSD2 inh, PfHsp90 yeast 2)
Cc1c(Cc2ccccc2)c(=O)oc2c(O)c(O)ccc12	NSD2 inh 60.7 | AlphaScreen art inactive
C[C@@H]1CCCCO[C@H](CN(C)C(=O)Nc2ccc(F)cc2)[C@@H](C)CN([C@H](C)CO)C(=O)c2cc(NC(=O)Nc3ccc(C(F)(F)F)cc3)ccc2O1	none (no result: NSD2 inh, PfHsp90 yeast 2)
C[C@@H]1CN([C@H](C)CO)C(=O)c2cc(C#CCN(C)C)cnc2O[C@@H]1CN(C)C(=O)c1cccnc1	none (no result: NSD2 inh, PfHsp90 yeast 2)
C[C@@H]1CCCCO[C@@H](CN(C)S(=O)(=O)c2ccc(Cl)cc2)[C@@H](C)CN([C@@H](C)CO)C(=O)c2cc(NC(=O)Nc3ccc(F)cc3)ccc2O1	none (no result: NSD2 inh, PfHsp90 yeast 2)
CN(C(=O)CCc1nnc(CCCCc2ccccc2)o1)C1CCOCC1	none
O=C(C[C@@H]1C[C@@H]2c3cc(NC(=O)Nc4ccccc4)ccc3O[C@@H]2[C@@H](CO)O1)NCc1cccnc1	none (no result: Casp6 inh, SIRT5 block, NSD2 inh, PfHsp90 yeast 2)
O=c1c2cc(Br)ccc2[nH]c(=S)n1Cc1ccccc1	none
COc1ccc(N(C(=O)c2snc(C(N)=O)c2N)C(C(=O)NC2CCCCC2)c2ccc(C)o2)c(OC)c1 (stereo unspecified)	none
CNc1ccc(Br)cc(C(=O)/C=C/c2ccc(OC)cc2)c1=O	NSD2 inh 66.2 (no result: Casp6 inh, SIRT5 block) | AlphaScreen art inactive
Cc1noc(C)c1S(=O)(=O)Nc1ccc2c(c1)C(=O)N([C@H](C)CO)C[C@H](C)[C@H](CN(C)Cc1ccc(C(F)(F)F)cc1)OCCCC[C@@H](C)O2	none (no result: NSD2 inh, PfHsp90 yeast 2)
C[C@@H]1CN([C@@H](C)CO)S(=O)(=O)c2ccc(/C=C/c3ccccc3)cc2O[C@H]1CN(C)C(=O)c1ccncc1	none (no result: NSD2 inh, PfHsp90 yeast 2)
O=C(O)c1cc(NC(=O)c2cccc(C(=O)Nc3cc(C(=O)O)cc(C(=O)O)c3)c2)cc(C(=O)O)c1	none
O=S(=O)(Nc1nc(-c2ccco2)c(-c2ccco2)s1)c1ccc(F)cc1F	Casp6 inh 62.5, NSD2 inh 100.1 (no result: ARNT-TACC3 inh, PfHsp90 yeast 2) | AlphaScreen art inactive
O=C(c1ccc(N2CCOCC2)c([N+](=O)[O-])c1)N1CCN(Cc2ccccc2)CC1	NSD2 inh 119.7 | AlphaScreen art inactive
C/C(=N\O)C(C)Oc1ccc(Cl)cc1 (stereo unspecified)	NSD2 inh 65.1 | AlphaScreen art inactive
CC(CCC(=O)NN)C1CCC2C3CCC4CC(O)CCC4(C)C3CCC12C (stereo unspecified)	none (no result: NSD2 inh)
CC(C)C#Cc1cnc2c(c1)C(=O)N([C@H](C)CO)C[C@@H](C)[C@@H](CN(C)C(=O)Cc1ccccn1)O2	none (no result: ARNT-TACC3 inh, NSD2 inh, PfHsp90 yeast 2)
O=c1[nH]c(CN2CCCCC2)ccc1O	NSD2 inh 64.8 (no result: ARNT-TACC3 inh, PfHsp90 yeast 2) | AlphaScreen art inactive
CN(C)c1ccc2cc(S(=O)(=O)O)cc(O)c2c1	Casp6 inh 78.1, SIRT5 block 21.9, ARNT-TACC3 inh 36.0, NSD2 inh 62.9 (no result: PfHsp90 yeast 2) | AlphaScreen art 0.971µM
O=C(N[C@@H]1CC[C@H](CCNS(=O)(=O)Cc2ccccc2)O[C@H]1CO)c1cnccn1	none (no result: NSD2 inh, PfHsp90 yeast 2)
N#Cc1c(N)n(-c2ccc(C(=O)O)cc2)c2nc3ccccc3nc12	NSD2 inh 74.0 | AlphaScreen art inactive
CCCCN(CC)CCNC(=O)c1ccc2c(Cl)c3c(nc2c1)CCC3	NSD2 inh 74.6 | AlphaScreen art inactive
COc1ccc(NC(=O)CC2C(=O)N(Cc3ccco3)C(=S)N2C(C)C)cc1 (stereo unspecified)	none

Screening results: PubChem, Broad Institute
